Data: PubChem BioAssay (Tox21)
Several values for one entry are separate records, joined by “and”; a condition that tells them apart may be missing. Identical values can stand only once. Results filed as inconclusive are left out. More than one record can exist for a structure, and the calls need not agree. Activity calls are given as the source filed them. Unless noted, calls come from the whole dose curve; as a rule, active = well fitted curve in the direction sought with a large enough effect in the repeat runs; inconclusive = weak or mixed curves; inactive = no such curve, though single readings can be large; an effect the other way counts as inactive or inconclusive.

How the values were obtained:
[1] = qHTS assay to identify small molecule agonists of the estrogen receptor alpha (ER-alpha) signaling pathway in the presence of an antagonist - cell viability counter screen (AID 1259386);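 note: cells exposed to compounds for 22 h at 37 °C before the viability read; nearly all actives have a fitted effect of over 30% in size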; note: potency is the fitted concentration of half-maximal effect; for activity change, negative = cytotoxicity: series mostly up to about 92 µM
In short: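 Cells are starved of estrogens for 5 days in charcoal-stripped serum, seeded for 24hr and co-treated with ICI-182,780 (10.0nM final) and test compounds. After 22hr at 37C, viability is read as CellTiter-Fluor fluorescence.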

[2] = target: Progesterone receptor (Homo sapiens) (UniProt P06401); test: qHTS assay to identify small molecule agonists of the progesterone receptor (PR) signaling pathway (AID 1346784; calls by dose curve; note: nearly all actives have a fitted effect of over 30% in size; note: potency is the fitted concentration of half-maximal effect)
Progesterone receptor (Homo sapiens), sequence (P06401 whole entry, looked up): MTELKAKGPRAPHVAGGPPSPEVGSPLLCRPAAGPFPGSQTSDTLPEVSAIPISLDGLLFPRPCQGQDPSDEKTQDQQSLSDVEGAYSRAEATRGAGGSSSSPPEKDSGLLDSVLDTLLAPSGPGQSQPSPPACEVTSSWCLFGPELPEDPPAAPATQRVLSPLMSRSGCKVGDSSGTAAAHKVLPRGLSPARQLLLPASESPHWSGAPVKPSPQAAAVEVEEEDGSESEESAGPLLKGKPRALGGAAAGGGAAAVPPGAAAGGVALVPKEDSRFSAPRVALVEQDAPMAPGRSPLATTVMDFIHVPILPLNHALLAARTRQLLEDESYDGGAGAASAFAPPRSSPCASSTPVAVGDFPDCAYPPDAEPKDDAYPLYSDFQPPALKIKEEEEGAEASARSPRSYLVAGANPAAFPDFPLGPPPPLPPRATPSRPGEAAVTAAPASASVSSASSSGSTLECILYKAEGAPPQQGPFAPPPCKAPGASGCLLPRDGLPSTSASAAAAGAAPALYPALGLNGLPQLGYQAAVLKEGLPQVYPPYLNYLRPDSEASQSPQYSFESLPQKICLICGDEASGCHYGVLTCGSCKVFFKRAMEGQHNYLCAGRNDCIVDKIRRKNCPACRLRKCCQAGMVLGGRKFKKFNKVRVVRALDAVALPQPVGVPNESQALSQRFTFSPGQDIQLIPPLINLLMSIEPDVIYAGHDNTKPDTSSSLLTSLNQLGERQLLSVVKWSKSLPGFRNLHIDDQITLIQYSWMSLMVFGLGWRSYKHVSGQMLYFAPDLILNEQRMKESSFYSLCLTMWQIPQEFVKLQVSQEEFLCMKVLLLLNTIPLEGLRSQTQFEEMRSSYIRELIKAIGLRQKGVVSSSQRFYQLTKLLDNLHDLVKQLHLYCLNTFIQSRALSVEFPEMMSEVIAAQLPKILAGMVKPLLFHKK
In short: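 PR-UAS-bla HEK 293T cells carrying a UAS-driven beta-lactamase reporter were seeded in medium with 2% charcoal-stripped FBS, preincubated 6 hr at 37C, then exposed to compounds in DMSO for 16 hr; agonism was read by LiveBLAzer B/G FRET fluorescence.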

[3] = target: Progesterone receptor (Homo sapiens) (UniProt P06401); test: qHTS assay to identify small molecule antagonists of the progesterone receptor (PR) signaling pathway (AID 1346795; active = well fitted inhibition curve with a large enough effect in the signal ratio in the repeat runs, not every such curve was filed as active; the % refers to the signal ratio; note: potency is the fitted concentration of half-maximal effect)
In short: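 PR-UAS-bla HEK293T cells carrying a UAS-driven beta-lactamase reporter were plated in medium with 2% charcoal-stripped FBS and rested 6 hr at 37C. Compounds were added with 1 nM R5020 (final) for 16 hr, then FRET substrate loaded 2 hr at room temperature.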

[4] = qHTS assay to identify small molecule antagonists of the progesterone receptor (PR) signaling pathway - cell viability counter screen (AID 1346798); note: series mostly up to about 92 µM; nearly all actives have a fitted effect of over 50% in size
In short: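 PR-UAS-bla HEK293T cells in medium with 2% charcoal-stripped FBS were treated with compounds plus R5020 for 16 hr at 37C. Cell viability was then read by CellTiter-Glo luminescence after 30 min at room temperature in the same wells.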

[5] = qHTS assay to identify small molecule agonists of the progesterone receptor (PR) signaling pathway - cell viability counter screen (AID 1346799; calls by dose curve; note: nearly all actives have a fitted effect of over 45% in size)
In short: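 PR-UAS-bla HEK293T cells, 3,000 per well in medium with 2% charcoal-stripped FBS, were preincubated 6 hr at 37C, then exposed to compounds for 16 hr; viability was read as CellTiter-Glo luminescence after 30 min at room temperature.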

[6] = qHTS assay to identify small molecule agonists of the TGF-beta/Smad signaling pathway (AID 1346859; active = well fitted activation curve with a large enough effect in the signal ratio in the repeat runs, not every such curve was filed as active; the % refers to the signal ratio; note: series mostly up to about 77 µM)
In short: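 HEK 293T cells stably carrying a beta-lactamase reporter driven by the Smad binding element were seeded overnight, exposed to DMSO-dissolved compounds for 5 hr at 37 C, 5% CO2, then loaded with FRET substrate for 2 hr at room temperature.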

[7] = Human pregnane X receptor (PXR) small molecule agonists, qHTS cell viability counter screen (AID 1346977); note: nearly all actives have a fitted effect of over 50% in size
In short: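 PXR-Luc HepG2 cells in medium with 5% charcoal-stripped FBS were pre-incubated 5hr, then exposed to compounds for 24hr at 37C. Viability was read in the same wells by CellTiter-Fluor fluorescence, reagent added after 23hr with a 1hr incubation.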

[8] = Caspase-3/7 induction in HepG2 cells by small molecules, qHTS assay (AID 1346978); note: nearly all actives have a fitted effect of over 15% in size
In short: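 Wild-type HepG2 cells (2,000/well) were settled 5 h at 37 C, 5% CO2, then exposed to compounds in DMSO for 17 h. Caspase-3/7 activity was read by luminescence 30 min after adding Caspase-Glo 3/7 reagent at room temperature.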

[9] = Caspase-3/7 induction in CHO-K1 cells by small molecules, qHTS cell viability counter screen (AID 1346979); note: nearly all actives have a fitted effect of over 35% in size; note: potency is the fitted concentration of half-maximal effect
In short: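 Wild-type CHO-K1 cells were seeded at 1,500 per well, rested 5hr at 37 C, then exposed to compounds in DMSO. After 16hr, CellTiter-Fluor reagent was added and fluorescence read 1hr later as the viability measure.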

[10] = Caspase-3/7 induction in CHO-K1 cells by small molecules, qHTS assay (AID 1346980); note: nearly all actives have a fitted effect of over 15% in size
In short: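 Wild-type cells were seeded at 1,500 per well and settled 5 hr at 37 C, 5% CO2, then exposed to DMSO-dissolved compounds for 17 hr. Caspase-Glo 3/7 reagent was added, and luminescence was read after 30min at room temperature.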

[11] = Caspase-3/7 induction in HepG2 cells by small molecules, qHTS cell viability counter screen (AID 1346981); note: nearly all actives have a fitted effect of over 30% in size; note: potency is the fitted concentration of half-maximal effect; for activity change, negative = cytotoxicity: series mostly up to about 92 µM
In short: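 Steps: seed 2,000 HepG2 cells per well; incubate 5 hr at 37 C; pin-add compounds in DMSO; incubate 16 hr; add CellTiter-Fluor; after 1 hr at 37 C and 5% CO2, read fluorescence.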

[12] = target: Nuclear receptor subfamily 1 group I member 2 (Homo sapiens) (UniProt O75469); test: Human pregnane X receptor (PXR) small molecule agonists, qHTS assay (AID 1346982); note: nearly all actives have a fitted effect of over 35% in size; note: potency is the fitted concentration of half-maximal effect
Nuclear receptor subfamily 1 group I member 2 (Homo sapiens), sequence (O75469 whole entry, looked up): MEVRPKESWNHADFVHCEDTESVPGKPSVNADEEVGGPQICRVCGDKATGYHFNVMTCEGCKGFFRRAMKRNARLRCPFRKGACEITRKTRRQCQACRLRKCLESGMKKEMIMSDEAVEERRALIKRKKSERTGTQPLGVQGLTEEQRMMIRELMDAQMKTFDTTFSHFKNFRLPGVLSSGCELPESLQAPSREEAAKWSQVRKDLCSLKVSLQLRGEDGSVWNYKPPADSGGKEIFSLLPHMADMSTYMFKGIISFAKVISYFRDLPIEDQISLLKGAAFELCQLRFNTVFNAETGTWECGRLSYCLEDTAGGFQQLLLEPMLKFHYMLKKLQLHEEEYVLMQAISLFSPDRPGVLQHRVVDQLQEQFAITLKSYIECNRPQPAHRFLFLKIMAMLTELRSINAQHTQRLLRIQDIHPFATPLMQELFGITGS
In short: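 Agonist mode qHTS: PXR-Luc HepG2 cells plated 5 hr before DMSO-dissolved compounds were pinned in, cultured 24 hr at 37 C, 5% CO2; ONE-Glo luminescence readout.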

[13] = target: Nuclear receptor subfamily 1 group I member 2 (Rattus norvegicus) (UniProt Q9R1A7); test: Rat pregnane X receptor (rPXR) activation by small molecules, qHTS assay (AID 1346983); settings: rPXR luciferase reporter cells, One-Glo luminescence, 24 h; max activation: stronger effect = higher value; note: nearly all actives have a fitted effect of over 20% in size
Nuclear receptor subfamily 1 group I member 2 (Rattus norvegicus), sequence (Q9R1A7 whole entry, looked up): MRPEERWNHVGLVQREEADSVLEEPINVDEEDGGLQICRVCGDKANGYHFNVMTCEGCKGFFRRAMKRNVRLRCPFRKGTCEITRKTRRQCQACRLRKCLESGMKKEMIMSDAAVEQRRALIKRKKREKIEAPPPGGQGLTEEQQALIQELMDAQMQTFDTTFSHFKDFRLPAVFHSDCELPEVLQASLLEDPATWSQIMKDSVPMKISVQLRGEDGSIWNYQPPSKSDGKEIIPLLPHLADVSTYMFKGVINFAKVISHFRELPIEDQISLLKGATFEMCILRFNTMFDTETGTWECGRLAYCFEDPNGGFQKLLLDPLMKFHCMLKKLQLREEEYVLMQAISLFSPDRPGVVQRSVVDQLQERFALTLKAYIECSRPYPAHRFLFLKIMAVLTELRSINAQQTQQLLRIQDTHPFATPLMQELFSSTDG
In short: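 Cell-based rPXR luciferase reporter assay, 2,000 cells per well, rested 5hr at 37 C before compound addition in DMSO, then 24 hr at 37 C. One-Glo reagent was added and luminescence read after 30 min at room temperature.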

[14] = target: Nuclear receptor subfamily 1 group I member 2 (Homo sapiens) (UniProt O75469); test: CYP3A4 induction through human pregnane X receptor (PXR) by small molecules, qHTS assay (AID 1346984); note: nearly all actives have a fitted effect of over 40% in size
In short: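 Steps: seed DPX-2 cells, 5 hr at 37C; pin-transfer compounds; 24 hr at 37C; add Luciferin-IPA (3uM final), 3 hr at 37C; add One-Glo, 30 min RT; read luminescence.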

[15] = target: Nuclear receptor subfamily 1 group I member 2 (Homo sapiens) (UniProt O75469); test: Human pregnane X receptor (PXR) activation by small molecules, qHTS assay (AID 1346985); note: nearly all actives have a fitted effect of over 40% in size
In short: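 DPX-2 cells (HepG2 co-transfected with a PXR response element and a CYP3A4-promoter luciferase construct) were seeded at 2,000 per well, rested 5 hr at 37C, then exposed to DMSO-dissolved compounds for 24 hr. Activation was read as luciferase luminescence.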

[16] = target: Cytochrome P450 2D6 (Homo sapiens) (UniProt P10635); test: Cytochrome P450 Family 2 Subfamily D Member 6 (CYP2D6) small molecule antagonists: luciferase reporter qHTS assay (AID 1671196); note: nearly all actives have a fitted effect of over 50% in size; note: potency is the fitted concentration of half-maximal effect
Cytochrome P450 2D6 (Homo sapiens), sequence (P10635 whole entry, looked up): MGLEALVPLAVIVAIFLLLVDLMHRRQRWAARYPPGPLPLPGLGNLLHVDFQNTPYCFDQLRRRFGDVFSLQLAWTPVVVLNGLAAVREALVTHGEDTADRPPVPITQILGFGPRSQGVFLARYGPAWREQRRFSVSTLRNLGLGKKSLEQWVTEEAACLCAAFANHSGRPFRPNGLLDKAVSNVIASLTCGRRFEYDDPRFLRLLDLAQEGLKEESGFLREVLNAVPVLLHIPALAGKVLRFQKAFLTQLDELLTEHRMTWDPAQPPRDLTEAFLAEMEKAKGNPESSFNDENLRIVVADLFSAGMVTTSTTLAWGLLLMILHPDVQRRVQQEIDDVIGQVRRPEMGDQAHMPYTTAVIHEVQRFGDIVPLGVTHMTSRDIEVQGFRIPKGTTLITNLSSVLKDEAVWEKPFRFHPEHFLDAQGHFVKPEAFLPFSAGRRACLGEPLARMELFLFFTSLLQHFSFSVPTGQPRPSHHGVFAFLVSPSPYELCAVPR
In short: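 P450-Glo format: CYP2D6 converts a proluciferin substrate to luciferin in an NADPH-driven reaction lasting 1 h at room temperature. Light output, proportional to CYP2D6 activity, reflects interference by test chemicals.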

[17] = qHTS assay to identify small molecule antagonists of the TGF-beta/Smad signaling pathway - cell viability counter screen (AID 1346824); note: nearly all actives have a fitted effect of over 50% in size
In short: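 SBE-bla HEK 293T cells were plated overnight at 37 C, then given compounds in DMSO plus TGF-beta1 (added as 0.25 ng/mL solution) for 5 hr. After the bla read, CellTiter-Glo was added to the same wells and luminescence read after 30 min at room temperature.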

[18] = qHTS assay to identify small molecule agonists of the TGF-beta/Smad signaling pathway - cell viability counter screen (AID 1346829); note: top concentration of the series differs between compounds; nearly all actives have a fitted effect of over 45% in size
In short: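 In parallel with the Smad reporter read, viability of HEK 293T cells stably carrying SBE-bla is quantified by ATP luminescence following 5 hr compound treatment.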

[19] = target: Thyrotropin-releasing hormone receptor (Homo sapiens) (UniProt P34981); test: qHTS assay to identify small molecule antagonists of the thyrotropin-releasing hormone receptor (TRHR) signaling pathway (AID 1346877; active = well fitted inhibition curve with a large enough effect in the repeat runs, not every such curve was filed as active; note: potency is the fitted concentration of half-maximal effect)
Thyrotropin-releasing hormone receptor (Homo sapiens), sequence (P34981 whole entry, looked up): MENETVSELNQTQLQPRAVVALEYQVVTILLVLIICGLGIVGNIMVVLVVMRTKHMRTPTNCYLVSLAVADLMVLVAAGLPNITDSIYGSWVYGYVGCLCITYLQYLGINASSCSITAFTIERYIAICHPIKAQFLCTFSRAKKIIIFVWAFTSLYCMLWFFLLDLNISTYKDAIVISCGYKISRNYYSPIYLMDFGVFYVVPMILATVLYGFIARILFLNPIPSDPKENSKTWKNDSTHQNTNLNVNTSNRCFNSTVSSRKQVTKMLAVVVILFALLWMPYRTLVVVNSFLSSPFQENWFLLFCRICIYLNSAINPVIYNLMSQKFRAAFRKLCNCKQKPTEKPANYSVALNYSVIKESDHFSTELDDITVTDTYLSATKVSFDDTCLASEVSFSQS
In short: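 Cells (TRHR-HEK293) are plated and kept 18 h at 37 °C/5% CO2. A calcium-sensitive dye is added for 2 h, compound follows for 5 min at room temperature, and TRH is then given at 1 nM final.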

[20] = target: Thyrotropin-releasing hormone receptor (Homo sapiens) (UniProt P34981); test: qHTS assay to identify small molecule agonists of the thyrotropin-releasing hormone receptor (TRHR) signaling pathway (AID 1346891; calls by dose curve; note: potency is the fitted concentration of half-maximal effect; for activation: series mostly up to about 58 µM)
In short: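 TRHR-expressing HEK293 cells were plated 18 h at 37 °C/5% CO2, loaded with calcium dye 2 h at 37 °C, then given compound in DMSO; fluorescence was read kinetically for 3 min at 1 s intervals.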
% is set by controls: 0 for no effect and ±100 for the full control effect.

CN(Cc1cnc2nc(N)nc(N)c2n1)c1ccc(C(=O)N[C@@H](CCC(=O)O)C(=O)O)cc1
active: Potency [3] 0.133 µM
inactive: Potency [1] | Potency [2] | Potency [4] | Potency [5] | outcome [6] | Potency [7] | Potency [8] | Potency [9] | Potency [10] | Potency [11] | Potency [12] | max activation [13] -6.01% | Potency [14] | Potency [15] | Potency [16]

CC(=O)Nc1ccc2c(c1)Cc1cc(NC(C)=O)ccc1-2
inactive: Potency [1] | Potency [2] | Potency [3] | Potency [4] | Potency [17] | Potency [18] | outcome [6] | Potency [19] | Potency [20] | Potency [7] | Potency [8] | Potency [9] | Potency [10]

c1ccc2cc3ccccc3cc2c1
inactive: Potency [1] | Potency [2] | Potency [3] | Potency [4] | Potency [5] | Potency [17] | Potency [18] | outcome [6] | Potency [7] | Potency [8] | Potency [9] | Potency [10] | Potency [16]
active: Potency [12] 35.5 µM and 21.7 µM

CNC[C@H](O)c1ccc(O)c(O)c1
inactive: activity change, negative = cytotoxicity [1] -2.01% [at 19 µM] | activation [2] -0.635% [at 19 µM] | Potency [3] | Potency [4] | Potency [17] | Potency [18] | outcome [6] | Potency [19] | Potency [20] | Potency [7] | Potency [8] | activity change, negative = cytotoxicity [9] 0.265% [at 19 µM] | Potency [10] | activity change, negative = cytotoxicity [11] -0.0374% [at 19 µM] | max activation [13] 1.67% | Potency [14] | Potency [15]
active: Potency [2] 4.33 µM

CCCCCCCCCCCCCO
inactive: Potency [1] | Potency [2] | Potency [3] | Potency [4] | Potency [5] | Potency [17] | Potency [18] | outcome [6] | Potency [19] | Potency [20] | Potency [7] | Potency [8] | Potency [9] | Potency [10] | Potency [11] | Potency [16]

C=C[Si](OCCOC)(OCCOC)OCCOC
inactive: Potency [1] | Potency [2] | Potency [3] | Potency [4] | Potency [5] | Potency [17] | Potency [18] | outcome [6] | Potency [7] | Potency [8] | Potency [9] | Potency [10] | Potency [12]

IC(I)I
inactive: Potency [1] | Potency [2] | Potency [3] | Potency [4] | Potency [5] | Potency [17] | Potency [18] | outcome [6] | Potency [19] | Potency [20] | Potency [7] | Potency [8] | Potency [9] | Potency [10] | Potency [11] | Potency [12] | max activation [13] -1.04% | Potency [15]

O=S1(=O)CCCO1
inactive: Potency [1] | Potency [2] | Potency [3] | Potency [4] | Potency [5] | Potency [17] | Potency [18] | outcome [6] | Potency [7] | Potency [8] | Potency [9] | Potency [10] | Potency [11]

Brc1nc2ccccc2s1
inactive: Potency [1] | Potency [2] | Potency [3] | Potency [4] | Potency [5] | Potency [17] | Potency [18] | outcome [6] | Potency [19] | Potency [20] | Potency [7] | Potency [8] | Potency [9] | Potency [10] | Potency [16]
active: Potency [12] 60.9 µM

Nc1ccc(N)c(Cl)c1
inactive: Potency [2] | Potency [4] | Potency [5] | Potency [17] | Potency [18] | outcome [6] | Potency [8] | Potency [10]
inactive and 30.2 µM (active): Potency [19]
active: Potency [1] 61.1 µM | Potency [3] 27.3 µM | Potency [9] 61 µM and 54.5 µM | Potency [11] 68.5 µM | Potency [16] 12.6 µM and 22.4 µM
inactive and 4.9 µM (active): Potency [20]

Cc1ccc2c(c1)C(=O)OC2=O
inactive: Potency [1] | Potency [2] | Potency [3] | Potency [4] | Potency [17] | Potency [18] | outcome [6] | Potency [19] | Potency [20] | Potency [7] | Potency [8] | Potency [9] | Potency [10]

Cc1ccc(C)c(O)c1
inactive: Potency [1] | Potency [2] | Potency [3] | Potency [4] | Potency [5] | Potency [17] | Potency [18] | outcome [6] | Potency [19] | Potency [20] | Potency [7] | Potency [8] | Potency [9] | Potency [10] | Potency [12] | Potency [16]

Cc1ccc(S(=O)(=O)O)cc1C
inactive: Potency [1] | Potency [2] | Potency [3] | Potency [4] | Potency [17] | Potency [18] | outcome [6] | Potency [19] | Potency [20] | Potency [7] | Potency [8] | Potency [9] | Potency [10] | Potency [11] | Potency [12] | max activation [13] -0.712% | Potency [14] | Potency [15]

O=C(O)CCCC(=O)O
inactive: Potency [1] | Potency [2] | Potency [3] | Potency [4] | Potency [5] | Potency [17] | Potency [18] | outcome [6] | Potency [19] | Potency [20] | Potency [7] | Potency [8] | Potency [9] | Potency [10] | Potency [11]

C=CN1CCCC1=O
inactive: Potency [1] | Potency [2] | Potency [3] | Potency [4] | Potency [5] | Potency [17] | Potency [18] | outcome [6] | Potency [19] | Potency [20] | Potency [7] | Potency [8] | Potency [9] | Potency [10] | Potency [11] | Potency [12]

Cc1ccc(S(=O)(=O)NCl)cc1
inactive: Potency [1] | Potency [2] | Potency [3] | Potency [4] | Potency [5] | Potency [17] | Potency [18] | outcome [6] | Potency [7] | Potency [8] | Potency [9] | Potency [10] | Potency [11] | Potency [12] | max activation [13] 4.18% | Potency [14] | Potency [15] | Potency [16]
